Several values for one entry are separate records, joined by “and”; a condition that tells them apart may be missing. Identical values can stand only once. More than one record can exist for a structure, and the calls need not agree. Activity calls are given as the source filed them. Rule for the calls: active = hit-call score of the fitted dose curve at least 0.9, where 1 is the maximum; inactive = score below 0.9.

Read-out in experiment [1]: Collagen I, COL1A1 (gene 1277)
Put plainly: BSK_MyoF_CollagenI: BioMAP Diversity Plus: MyoF Assay for Collagen I Biomarker Activity (AID 2284238). Conditions: primary human lung fibroblasts. The essentials: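 ELISA readout of Collagen I after 24 h chemical treatment of primary human lung fibroblast cultures; gain of signal scored relative to DMSO vehicle baseline.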

Read-out in experiment [2]: Collagen III, COL3A1 (gene 1281)
Put plainly: BSK_MyoF_CollagenIII: BioMAP Diversity Plus: MyoF Assay for Collagen III Biomarker Activity (AID 2284239). Conditions: primary human lung fibroblasts. The essentials: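 Lung fibroblast culture; 24 h compound exposure; collagen III by ELISA; gain-of-signal fit vs DMSO baseline.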

Read-out in experiment [3]: Interleukin 17F (IL17F), IL17F (gene 112744)
The experiment in a line: BSK_BT_xIL17F: BioMAP Diversity Plus: BT Assay for Interleukin 17F (IL17F) Biomarker Activity (AID 2284243). The conditions noted are these: primary human B cells with PBMC. Put shortly: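 Secreted IL-17F, read on LumineX xMAP beads, was taken as the endpoint. Cultures combined human B cells and peripheral blood mononuclear cells, sampled 24 hours after dosing, with DMSO serving as negative control.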

Read-out in experiment [4]: Actin alpha 1 (ACTA1), ACTA1 (gene 58)
Put plainly: BSK_MyoF_ACTA1: BioMAP Diversity Plus: MyoF Assay for Actin alpha 1 (ACTA1) Biomarker Activity (AID 2284244). The conditions noted are these: primary human lung fibroblasts. The essentials:
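Lung fibroblasts, human primary, 24 h compound exposure → a-SMA ELISA. Positive-direction fit vs DMSO control.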

Read-out in experiment [5]: Interleukin 2 (IL2), IL2 (gene 3558)
The experiment in a line: BSK_BT_xIL2: BioMAP Diversity Plus: BT Assay for Interleukin 2 (IL2) Biomarker Activity (AID 2284245). The conditions noted are these: primary human B cells with PBMC. Put shortly: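 B cell + PBMC co-culture (human primary), compound added, 24 h incubation; secreted IL-2 measured multiplexed on Luminex xMAP; gain-of-signal fit vs DMSO.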

Read-out in experiment [6]: Collagen IV, COL4A1 (gene 1282)
The experiment in a line: BSK_MyoF_CollagenIV: BioMAP Diversity Plus: MyoF Assay for Collagen IV Biomarker Activity (AID 2284247). The conditions noted are these: primary human lung fibroblasts. Put shortly: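 Steps: dose human lung fibroblasts; culture 24 h; quantify Collagen IV by ELISA; fit increase versus DMSO control. Parallel SRB total-protein staining (0.1% SRB after 10% TCA fixation, 560 nm) tracks overt cytotoxicity.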

Read-out in experiment [7]: Plasminogen activator inhibitor-1 (PAI1), SERPINE1 (gene 5054)
Put plainly: BSK_MyoF_PAI1: BioMAP Diversity Plus: MyoF Assay for Plasminogen activator inhibitor-1 (PAI1) Biomarker Activity (AID 2284256).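 For outcome: PAI-1 protein level measured by ELISA in fibroblast cultures; PAI-1 read 24 h after compound addition.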 The conditions noted are these: primary human lung fibroblasts. The essentials:
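MyoF lung fibroblasts, human primary; compound 24 h; PAI-1 ELISA; positive-direction fit vs DMSO baseline; parallel SRB total-protein staining for cytotoxicity.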

Read-out in experiment [8]: Monokine induced gamma interferon (MIG), CXCL9 (gene 4283)
Put plainly: BSK_KF3CT_MIG: BioMAP Diversity Plus: KF3CT Assay for Monokine induced gamma interferon (MIG) Biomarker Activity (AID 2284248). Conditions: primary human keratinocytes with fibroblasts. The essentials:
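ELISA read-out of MIG after 24 h chemical exposure of human skin primary co-culture (keratinocytes, foreskin fibroblasts). Gain of signal relative to DMSO negative control was analysed.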

Read-out in experiment [9]: Collagen I, COL1A1 (gene 1277)
The experiment in a line: BSK_hDFCGF_CollagenI: BioMAP Diversity Plus: hDFCGF Assay for Collagen I Biomarker Activity (AID 2284250). The conditions noted are these: primary human foreskin fibroblasts. Put shortly: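 Human skin primary fibroblasts dosed with test chemical, harvested at 24 h, Collagen I quantified by ELISA; parallel SRB staining (0.1% SRB after 10% TCA fixation, 560 nm) tracked cytotoxicity.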

Read-out in experiment [10]: Interferon-inducible T-cell alpha chemoattractant (ITAC), CXCL11 (gene 6373)
Put plainly: BSK_hDFCGF_ITAC: BioMAP Diversity Plus: hDFCGF Assay for Interferon-inducible T-cell alpha chemoattractant (ITAC) Biomarker Activity (AID 2284251). The conditions noted are these: primary human foreskin fibroblasts. Put shortly:
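Fibroblasts (human foreskin, primary) are treated with chemical, cultured 24 h, then assayed for I-TAC by ELISA. Overt toxicity is checked in parallel cultures by sulforhodamine B staining of total protein at the same time point.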

Read-out in experiment [11]: Plasminogen activator inhibitor-1 (PAI1), SERPINE1 (gene 5054)
Put plainly: BSK_KF3CT_PAI1: BioMAP Diversity Plus: KF3CT Assay for Plasminogen activator inhibitor-1 (PAI1) Biomarker Activity (AID 2284252). Conditions: primary human keratinocytes with fibroblasts. The essentials: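 ELISA read-out of PAI-1 taken 24 h after chemical treatment of a human skin primary co-culture of keratinocytes and foreskin fibroblasts. Increases over DMSO-treated wells defined activity.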

Read-out in experiment [12]: Interleukin-8 (IL8), CXCL8 (gene 3576)
The experiment in a line: BSK_KF3CT_IL8: BioMAP Diversity Plus: KF3CT Assay for Interleukin-8 (IL8) Biomarker Activity (AID 2284254). Conditions: primary human keratinocytes with fibroblasts. The essentials:
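IL-8 read-out: ELISA, 24 h post-dose, human skin primary co-culture (keratinocytes + foreskin fibroblasts). DMSO = baseline; positive-direction fit.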

Turning to `CCN(CC)C(=O)N(CC)CC`, the result in [1], in [2], in [3], in [4], in experiment [5] and in experiment [6] was inactive. Besides, the outcome in experiment [7] was inactive.
With `CSCCC=O`, the result in experiment [1], in experiment [2], in [3], in [4], in experiment [5] and in [6] was inactive. Further, the result in [7] was inactive.
By AC50 is commonly meant the concentration at which the activity in the assay is half-maximal. On to `CS(=O)(=O)c1ccc(C2=C(c3ccccc3)C(=O)OC2)cc1`, for which the result in [1], in experiment [2], in experiment [3], in [4], in [5] and in experiment [6] was inactive. In addition, the AC50 in [7] was 0.0082 µM (active).
In the case of `CCCCCCC(CO)CCCC` (stereo not drawn), the concentration at half-maximal activity (AC50) in experiment [8] was 35.5 µM (active); in experiment [9] it was 36.4 µM (active) and 30.8 µM (active); in experiment [10], 33.1 µM (active) and 34.8 µM (active); in experiment [11], 32.7 µM (active) and 31 µM (active); in experiment [12], 28.9 µM (active) and 32.5 µM (active).
On to `C=C(C)C(=O)OCC(CC)(COC(=O)C(=C)C)COC(=O)C(=C)C`, for which the concentration at half-maximal activity (AC50) in [1] was 10.2 µM (active); in experiment [2], 29.3 µM (active); in experiment [3] it was 27.5 µM (active); in experiment [4] it was 10.5 µM (active); in experiment [5] it was 19.7 µM (active); in experiment [6], 14.6 µM (active). In addition, the AC50 in [7] was 13 µM (active).
As to `c1ccc(CCc2ccccc2)cc1`, the half-maximal activity concentration (AC50) is 31.9 µM (active) in [1]; 26.9 µM (active) in [2]; 13.7 µM (active) in experiment [4]; 31.5 µM (active) in experiment [6]; 35.2 µM (active) in experiment [7]. In addition, the result in [3] and in [5] was inactive.
Turning to `O=C(Nc1ccc2c(O)c(N=Nc3ccc(N=Nc4ccc(S(=O)(=O)O)cc4)cc3)c(S(=O)(=O)O)cc2c1)c1ccccc1`, the result in [8], in experiment [9], in experiment [11] and in experiment [12] was inactive. Moreover, the AC50 in experiment [10] is 32.3 µM (active) and 27.1 µM (active).
Take `O=CN1CCOCC1`: the result in [8], in [9], in [10], in [11] and in [12] was inactive.
For the compound `CCCCCCCCCCCCCCCC(=O)OC/C=C(C)/C=C/C=C(C)/C=C/C1=C(C)CCCC1(C)C`, the outcome in experiment [1], in experiment [2], in [3], in experiment [4], in experiment [5] and in [6] was inactive. The result in experiment [7] was inactive.
`CC=Cc1ccc(OCC)c(O)c1`: the result in [1], in experiment [2], in [3], in experiment [4], in experiment [5] and in experiment [6] was inactive. Further, the result in [7] was inactive.
`O=C1OC2(c3ccccc31)c1ccc(O)c(Br)c1Oc1c2ccc(O)c1Br`: the result in experiment [1], in experiment [3], in experiment [4] and in [5] was inactive. For the same compound, the figures for the AC50 in experiment [2], in experiment [6] and in [7] were 20 µM (active), 4.52 µM (active) and 9.25 µM (active), respectively.
As to `CCCCN(CCCC)C(=O)N(CCCC)CCCC`, the AC50 in [1] is 9.53 µM (active); in experiment [2], 8.12 µM (active); in [3] it was 29 µM (active); in [4], 6.35 µM (active); in [5] it was 32.5 µM (active); in [6], 8.89 µM (active). Moreover, in experiment [7], the concentration at half-maximal activity (AC50) is 10.7 µM (active).
Consider `CC(CN=Cc1ccccc1O)N=Cc1ccccc1O` (stereo not drawn), for which the result in experiment [8], in experiment [9], in experiment [10], in experiment [11] and in experiment [12] was inactive.
Take `IC(I)I`: the result in experiment [1], in [2], in experiment [3], in experiment [4], in [5] and in [6] was inactive. The outcome in [7] was inactive.
In the case of `CCOC(=O)C(C#N)=C(c1ccccc1)c1ccccc1`, the result in [8], in experiment [9], in [10], in experiment [11] and in experiment [12] was inactive. Moreover, the concentration at half-maximal activity (AC50) in experiment [10] is 26.1 µM (active).
As for `C1=CC2C3C=CC(C3)C2C1` (stereo not drawn), the outcome in experiment [1], in experiment [2], in experiment [3], in experiment [4], in experiment [5] and in experiment [6] was inactive. Further, the outcome in [7] was inactive.
With `C=C(C)C(=O)OCCOCCOCCOCCOC(=O)C(=C)C`, the outcome in experiment [1], in experiment [2], in [3], in experiment [4], in [5] and in [6] was inactive. In addition, the result in experiment [7] was inactive.
For the compound `CC(=O)c1c(C)c([N+](=O)[O-])c(C(C)(C)C)c([N+](=O)[O-])c1C`, the outcome in experiment [1], in [2], in [4], in experiment [5], in experiment [6] and in [7] was inactive. The AC50 in experiment [3] is 20 µM (active).
As to `C=C(C)[C@H]1CC=C(C)C(=O)C1`, the outcome in experiment [1], in [2], in [3], in experiment [4], in experiment [5] and in experiment [6] was inactive. The result in [7] was inactive.
Regarding `CCC(C)c1cc([N+](=O)[O-])cc([N+](=O)[O-])c1OC(=O)OC(C)C` (stereo not drawn), the AC50 in [1] was 2.66 µM (active); in experiment [2] it was 11.5 µM (active); in [3] it was 33.7 µM (active); in [4], 8.46 µM (active); in [5] it was 20 µM (active); in experiment [6] it was 20 µM (active). In experiment [7], the AC50 was 11.7 µM (active).
`CC(=O)Nc1ccc(C(=O)CCl)cc1`: the half-maximal activity concentration (AC50) in experiment [1] was 29.5 µM (active); in [2], 20 µM (active); in experiment [3], 3.15 µM (active); in experiment [4] it was 20 µM (active); in experiment [5], 5.57 µM (active); in experiment [6], 16.9 µM (active). The half-maximal activity concentration (AC50) in experiment [7] is 13.7 µM (active).
For the compound `CN(c1nccc(=O)[nH]1)C1CCN(c2nc3ccccc3n2Cc2ccc(F)cc2)CC1`, the outcome in [1], in experiment [2], in [3], in [4], in experiment [6] and in [7] was inactive. Besides, the concentration at half-maximal activity (AC50) in [5] was 9.2 µM (active).
With `O=C1c2ccccc2C(=O)c2c(O)ccc(O)c21`, the outcome in experiment [1], in experiment [2], in experiment [4], in experiment [6] and in experiment [7] was inactive. Also, the AC50 is 9.01 µM (active) in [3] and 3.97 µM (active) in experiment [5].
Take `C=CC(C)(O)CCC=C(C)C` (stereo not drawn): the outcome in experiment [8], in experiment [9], in experiment [10], in experiment [11] and in experiment [12] was inactive.
In the case of `CC1(C)CCC[C@]2(C)[C@H]3CCO[C@]3(C)CC[C@@H]12`, the concentration at half-maximal activity (AC50) in experiment [8] was 36.6 µM (active) and 36.2 µM (active); in [9], 18.7 µM (active); in [10], 30.5 µM (active) and 30.9 µM (active); in [11], 34.7 µM (active) and 34.6 µM (active); in experiment [12], 36.8 µM (active) and 31.3 µM (active). In addition, the outcome in experiment [9] was inactive.

The values are drawn from PubChem BioAssay (EPA / NIEHS).
